Reference: PubChem BioAssay AID430 (Sanford-Burnham Center for Chemical Genomics, 2006)
About 1,100 (1.7%) of roughly 63,000 compounds were called active. Cut-off read from the data, not from the text of the source: active = cytotoxicity above about 50%; inactive = the rest. Only a selection was taken, and actives are over-represented in it overall. Measured potencies and affinities stand elsewhere.

Assay: cytotoxicity in HPDE-C7 cells, cell-based, fluorescence, HTS (AID 430);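 note: cells exposed to compound for 48 hours before viability readout; 0% = vehicle and 100% = reference cytotoxic drug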
Conditions: HPDE-C7 pancreatic duct cells viability, at 10 µM, stronger effect = higher value

SMILES | cytotoxicity
CC1CCN(S(=O)(=O)c2ccc3c(c2)c(=O)c(C(=O)NC2CCCC2)cn3C)CC1 | 77% (active)
O=C(Nc1ccc2nc(-c3ccco3)c(-c3ccco3)nc2c1)N1CCCCCC1 | 29.1% (inactive)
COc1cc(S(=O)(=O)N2CCN3CCCC3C2)ccc1-n1cnnn1 (stereo unspecified) | 5.7% (inactive)
CCn1c2ccccc2c2cc(N)ccc21 | 15.8% (inactive)
Cc1nc2c(C(=O)O)cnn2c(C)c1Cc1ccccc1F | -26.4% (inactive)
O=C1C(SC(F)(F)C(F)F)=C(C(F)(F)F)OC2C3C=CC(C3)C12 (stereo unspecified) | 3.6% (inactive)
COc1cccc(Oc2cncnc2-c2ccc(OC)cc2O)c1 | 20.3% (inactive)
COc1ccc(S(=O)(=O)N2CCN(c3ncnc4c(-c5ccccc5)nsc34)CC2)cc1 | 5.6% (inactive)
CCCc1ccc(OCC(=O)O)cc1 | 3% (inactive)
CCCCC(=O)O[C@]1(C(=O)CO)CC[C@H]2[C@@H]3CCC4=CC(=O)CC[C@]4(C)[C@H]3[C@@H](O)C[C@@]21C | 8.3% (inactive)
CN(C)c1ccc(-c2nn3c(-c4ccccc4Cl)nnc3s2)cc1 | 63.8% (active)
CN(C)S(=O)(=O)c1cccc(C(=O)Nc2ccc(Cl)cn2)c1 | -15.5% (inactive)
N#C/C(C(=O)Oc1ccccc1)=C1\C=CC=CN1 | 1.2% (inactive)
CCc1ccc2c(COC(=O)c3n[nH]c4ccccc34)cc(=O)oc2c1 | 8% (inactive)
COc1ccc(C2CC(=O)c3c([nH]c(C(=O)OC(C)C)c3C)C2)cc1OC (stereo unspecified) | -7.1% (inactive)
O=C(O)CSc1ncn[nH]1 | 1% (inactive)
COCCOC(=O)c1[nH]c2c(c1C)C(=O)CC(c1ccccc1)C2 (stereo unspecified) | 50.6% (active)
Cc1c(NC(=O)c2ccc3c(c2)OCO3)cccc1-c1nc2ccccc2o1 | -9.8% (inactive)
CCOc1ccc(Nc2cc(C)nc(-n3nc(C)cc3C)n2)cc1 | 49.1% (inactive)
COC(=O)c1cc(OC)c(OC)cc1N=CC1=C(O)CC(C)(C)CC1=O | 10.3% (inactive)
Cc1cc(-n2c(SCCC#N)nnc2-c2cccnc2)ccc1Cl | -25% (inactive)
CCN(C(=O)c1ccc(C(C)(C)C)cc1)c1nnc(Cn2nnc3ccccc32)s1 | 81.9% (active)

SMILES | cytotoxicity
CCn1cnc2scc(-c3ccccc3)c2c1=O | -9.7% (inactive)
CC1=C(C)SC(=C(C#N)c2nnc(N3CCOCC3)n2-c2ccccc2)S1 | 23.4% (inactive)
Cc1nc(SCc2c(F)cccc2Cl)c2c(=O)n(C)c(=O)n(C)c2n1 | -26.2% (inactive)
CC1(C)Cc2c(C#N)c(SCCOc3ccccc3)nc(N3CCOCC3)c2CO1 | 59.4% (active)
CCCCCC(=O)Nc1ccc(Cl)cn1 | -14.3% (inactive)
Cc1ccc(-c2csc3nc(C)n(-n4c(C)ccc4C)c(=O)c23)o1 | 10.1% (inactive)
CCOCC(=O)Nc1nnc(Cc2ccc(OC)c(OC)c2)s1 | -11.9% (inactive)
Cc1ccc(CCNC(=O)C2CCCN(c3nc4ccccc4o3)C2)cc1 (stereo unspecified) | -18% (inactive)
COc1ccc(C(C)=O)cc1COC(=O)c1c(C)noc1C | 7.1% (inactive)
Cn1c(N2CCCCC2)nc2c1c(=O)n(Cc1cccc(Br)c1)c(=O)n2C | -15.8% (inactive)
CCc1ccc(NC(=O)CSC2=C(C#N)C(c3ccco3)C3=C(CCCC3=O)N2)cc1 (stereo unspecified) | -0.7% (inactive)
CCCSc1nnc(NC(=O)c2sc3nc(-c4cccs4)ccc3c2N)s1 | 41.2% (inactive)
CC1CN(c2nc3ccccn3c(=O)c2/C=C(\C#N)S(=O)(=O)c2ccccc2)CC(C)O1 (stereo unspecified) | -12.3% (inactive)
CCC(=O)OCCn1c(=O)c2cc3c(=O)n(CCOC(=O)CC)c(=O)c3cc2c1=O | 1.2% (inactive)
CCOC(=O)N1CCN(C(=O)c2cccc(OC)c2OC)CC1 | 6.7% (inactive)
Cc1nc(N)sc1-c1csc(Nc2ccccc2)n1 | 36.2% (inactive)
Cc1cccnc1Nc1nc(-c2ccc(O)cc2O)cs1 | 67.2% (active)
Clc1ccccc1-c1nnn(Cc2ccc(-c3nn[nH]n3)cc2)n1 | -10.8% (inactive)
CCN1CCN(c2ncc(C(=O)Nc3ccccc3C(=O)OC)c3ccccc23)CC1 | 25.8% (inactive)
COc1ccc(CCN2CC(C(=O)O)CC2=O)cc1 (stereo unspecified) | 1.2% (inactive)
C/C(=N\O)C1/C(=N/O)CC2C1C2(C)C (stereo unspecified) | -4.3% (inactive)
COCCCn1c(=O)c2ccccc2c2ccccc2c1=O | -14.8% (inactive)

SMILES | cytotoxicity
CCOC(=O)C1CCN(C(=O)c2cc(S(=O)(=O)N3CCOCC3)c(Cl)cc2Cl)CC1 | 3.3% (inactive)
CC(C)(C)NS(=O)(=O)c1ccc2nc(NC(=O)Cc3cccs3)sc2c1 | 68.7% (active)
CCCCN(CC)S(=O)(=O)c1ccc(C(=O)Nc2nnc(-c3ccccc3Cl)o2)cc1 | 59.8% (active)
CCCn1c(CNc2ccc(Br)cc2)nc2ccccc21 | 50.8% (active)
COc1ccc(-c2cnc(SCC(=O)Nc3ccc4c(c3)OCO4)n2Cc2ccco2)cc1 | 5% (inactive)
O=C(NCc1cccnc1)C1c2ccccc2C(=O)N1Cc1ccco1 (stereo unspecified) | -4.7% (inactive)
CCNC(=O)c1cc2c(=O)n3cccc(C)c3nc2n(CCc2ccccc2)c1=N | 61.3% (active)
c1ccc2c(c1)CCN(c1ncnc3nc[nH]c13)C2 | -4.2% (inactive)
Cc1cc(C)nc(SCc2nnc(SCc3ccccc3Cl)o2)n1 | -4.7% (inactive)
COc1ccccc1N1CCN(Cc2cccc(OC)c2OC)CC1 | 3.3% (inactive)
COc1ccccc1-c1nnc(SCC(=O)Nc2c(Cl)cccc2Cl)o1 | -1.3% (inactive)
Cc1ccc(C)c(N2CCN(C(=O)C3CCN(c4nc(C)cc(C)n4)CC3)CC2)c1 | 11.3% (inactive)
CCOC(=O)c1ccc(NC(=O)C23CCC(C)(C(=O)O2)C3(C)C)cc1 (stereo unspecified) | -7.6% (inactive)
O=c1[nH]c(CSc2nc3ccccc3o2)nc2c1cnn2-c1ccccc1 | 0.3% (inactive)
COC(=O)C(C)NC(=O)C1CCCN1S(=O)(=O)c1cc(C)c(Cl)cc1C (stereo unspecified) | 7.8% (inactive)
N#CCSc1nc2cc(C(=O)N3CCCC3)ccc2c(=O)n1Cc1ccccc1 | -0.6% (inactive)
O=C(NCC(F)(F)F)Nc1nnc(C(F)(F)F)s1 | 12.3% (inactive)
COCCCNC(=O)CCCn1c(=O)[nH]c2ccccc2c1=O | -15.8% (inactive)
O=C1CC(N2CCOCC2)C(=O)N1CCc1ccccc1 (stereo unspecified) | 5.1% (inactive)
COc1ccc2c3c(cccc13)OCC2=O | 8.3% (inactive)
O=C(NC(C(=O)c1ccccc1)n1ccc(=O)[nH]c1=O)c1ccccc1 (stereo unspecified) | 23.4% (inactive)
COc1ccc(OC)c(C2NC(=O)NC(C)=C2C(=O)Nc2ccc(C)cc2C)c1 (stereo unspecified) | -13.3% (inactive)

SMILES | cytotoxicity
N=c1c2c(n(Cc3ccc(Cl)cc3)c3c1CCC3)CCC2 | 34% (inactive)
O=C(Nc1nc2ccccc2n1CCN1CCCCC1)c1ccco1 | -1.1% (inactive)
Cc1ccc(NCC(O)C(O)C(O)CO)cc1C (stereo unspecified) | 53.3% (active)
CCC(=O)N1CC23C=CC(CC2CC12CCCCC2)O3 (stereo unspecified) | -6.8% (inactive)
O=C(OCC(=O)N(C1CCCCC1)C1CCCCC1)c1ccncc1 | 4.3% (inactive)
CCC(C)n1ncn(-c2ccc(N3CCN(c4ccc(OCC5COC(Cn6cncn6)(c6ccc(Cl)cc6Cl)O5)cc4)CC3)cc2)c1=O (stereo unspecified) | 65.7% (active)
CCOC(=O)CC(=O)CSc1nc2sc(C)cc2c(=O)n1Cc1ccco1 | -13.3% (inactive)
CCOC(=O)c1ccc(NC(=O)CCc2nc(-c3ccccc3Cl)no2)cc1 | 74.8% (active)
Cc1cc(=O)n2[nH]c(C)c(-c3ccccc3)c2n1 | -5% (inactive)
c1ccc(-c2cc(-c3nc(-c4ccccn4)no3)c3ccccc3n2)cc1 | 70.4% (active)
CCOC(=O)c1cnn2c(C)cc(-c3ccc(F)cc3)nc12 | -7.6% (inactive)
Cc1csc(NC(=O)C(Cc2ccccc2)n2cccc2)n1 (stereo unspecified) | 14.2% (inactive)
COc1ccccc1-c1nnc(NC(=O)c2ccccc2F)o1 | 4.8% (inactive)
CCCCN(C)S(=O)(=O)c1ccc(C(=O)Nc2nnc(CSC)o2)cc1 | 11.6% (inactive)
CC(=O)Oc1ccc2cc(-c3nc4ccccc4n3C)c(=O)oc2c1 | 4.2% (inactive)
NS(=O)(=O)c1ccc(S(=O)(=O)N(Cc2ccccc2F)CC2CCCO2)cc1 (stereo unspecified) | -0.3% (inactive)
Cc1noc(C)c1S(=O)(=O)N(CC(=O)N1CCn2c1nc1ccccc12)c1ccc(C(C)C)cc1 | 8.7% (inactive)
CC(NS(=O)(=O)c1ccc(Br)cc1)C(c1cccs1)N1CCN(C)CC1 (stereo unspecified) | -8.4% (inactive)
CC(C)c1nc2sc3c(NCc4ccco4)ncnc3c2c2c1COC(C)(C)C2 | -10.3% (inactive)
O=C(CCCSc1nc(-c2ccco2)cc(C(F)(F)F)n1)NCc1cccs1 | -4.3% (inactive)
CCOC(=O)c1sc(NC(=O)CSc2ncn(-c3ccccc3)n2)nc1C | 70.4% (active)
Cc1ccc(C(=O)N2CCN(c3cccc(Cl)c3)CC2)cc1C | 36.8% (inactive)

SMILES | cytotoxicity
CCOc1ccc(S(=O)(=O)Nc2cccnc2)cc1 | -3.5% (inactive)
[O-][N+]12CCN(CC1)c1ccccc12 | -14.6% (inactive)
Cc1sc(NC(=O)CSc2nnc(COc3ccccc3)n2C)c(C#N)c1C | 4.2% (inactive)
CCOC(=O)c1[nH]c(C)c(C(=O)Nc2cc(Cl)ccc2C)c1C | 60.6% (active)
Cc1csc2nc(CCNS(=O)(=O)c3ccc4c(c3)OCCO4)cn12 | 3.5% (inactive)
N#Cc1nc(Cc2ccccc2)oc1NCc1cccnc1 | -12.4% (inactive)
COc1cc(CNc2ccc(C)c(C)c2)cc(OC)c1OC | 46.9% (inactive)
O=C(NCCN1CCc2ccccc2C1)Nc1ccc(F)cc1 | -10.7% (inactive)
N#Cc1c(-c2cccs2)cc(-c2ccccn2)nc1N | 42.3% (inactive)
CCN1C(=O)c2cccc3c(S(=O)(=O)Nc4nc(C)cs4)ccc1c23 | 58.9% (active)
Nc1cc(N)cc(-c2nc3ccccc3o2)c1 | 18.2% (inactive)
O=C(CNC1CCCCCC1)Nc1ccc(S(=O)(=O)NC2CC2)cc1 | -6.7% (inactive)
NC1=NC(c2ccc(F)cc2)n2c(nc3ccccc32)N1 (stereo unspecified) | -3.6% (inactive)
O=C(CC(SCCO)c1ccc2c(c1)OCO2)c1ccco1 (stereo unspecified) | 1.4% (inactive)
COc1cc(C(=O)N2CCN(c3cccc(C)c3C)CC2)cc(OC)c1OC | 67.4% (active)
O=C1CN(C(=O)COC(=O)COc2ccc3c(c2)CCC3)c2ccccc2N1 | 2.9% (inactive)
N#Cc1c(NCCO)nc(NCc2ccccc2)c2c1CCN(Cc1ccccc1)C2 | 34.2% (inactive)
COc1ccc(OC)c(C2C=C(c3ccc(C)c(C)c3)Nc3nnnn32)c1 (stereo unspecified) | 10.4% (inactive)
